SMILES strings stand for the structures. Hit rate of the full screen: of about 360,000 compounds, about 4,200 (1.2%) were called active. Only a selection was taken, and actives are over-represented in it overall. Values without a mark were called inactive.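 How the source made its calls: active means mean replicate inhibition at least 60% with every replicate also reaching 60%; inconclusive means only one of the two criteria is met; inactive means mean below 60% and not all replicates reaching 60%.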

As a reminder, the inhibition is the change of the read-out against control, counted positive when it falls.

The test in a line: PAX8 transcriptional activity inhibition in RMG-I – RMG-I cells, luciferase, single concentration, primary screen (AID 652154).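 Further: luciferase light reporting Pax8 driven TPO promoter activity; plate controls were median of neutral control wells for no effect and mitoxantrone controls for full effect.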 Conditions: RMG-I TPO-luciferase reporter, SteadyGlo, 24 h; at 12.6 µM; stronger effect = higher value. Background: A reporter such as luciferase makes a cellular process visible.
In the case of `C=CCn1c(COc2cccc3cccnc23)nnc1SCC(=O)OC`, the inhibition is 21.9%.

Take `CC(=O)c1cccc(-c2cnc3c(NC=O)cc(-c4cccc(C(=O)N(C)C)c4)cn23)c1`: the inhibition is 12.7%.

Consider `Cn1ccc(=Nc2ccc(NC(=O)c3ccc(N=c4ccn(C)c5ccc([N+](=O)[O-])cc45)cc3)cc2)cc1`, for which the inhibition was 79.6% (active).

On to `O=C(C[C@@H]1C[C@@H]2c3cc(NC(=O)C4CCOCC4)ccc3O[C@@H]2[C@@H](CO)O1)NC1CCCCC1`, for which the inhibition is 8.24%.

Take `C[C@@H]1CN([C@H](C)CO)C(=O)c2cc(C#CCN(C)C)cnc2O[C@H]1CN(C)C(=O)Cc1ccncc1`: the inhibition is -16.9%.

As to `COc1ccc(C#Cc2ccc([C@H]3[C@@H](CO)N4CCCCN(C(=O)Nc5ccccc5)C[C@H]34)cc2)cc1`, the inhibition is 85.6% (active).

For `Cc1ccc(S(=O)(=O)N(C)C[C@@H]2Oc3c(NC(=O)c4ccncc4)cccc3C(=O)N([C@@H](C)CO)C[C@@H]2C)cc1`, the inhibition is 1.41%.

Regarding `CCN1/C(=C\c2ccc3ccccc3[n+]2CC)Sc2cc(C)ccc21`, the inhibition was 93.7% (active).

Turning to `Cc1cccc(NC(=O)c2nc(S(=O)(=O)Cc3ccccc3)ncc2Cl)c1`, the inhibition is 64.5% (active).

As for `Cc1ccccc1-c1n[nH]c(=S)n1/N=C/c1ccc(-c2ccccc2Br)o1`, the inhibition is -5.71%.

On to `O=C(CCCCCn1c(=S)[nH]c2cc3c(cc2c1=O)OCO3)N1CCN(c2ccc(F)cc2)CC1`, for which the inhibition is 3.47%.

For the compound `CN(C)CC(=O)Nc1ccc2c(c1)[C@H]1C[C@@H](CC(=O)NCc3ccccn3)O[C@@H](CO)[C@H]1O2`, the inhibition is -17.3%.

Regarding `C/C=C/c1ccc([C@@H]2[C@@H](CO)N(C(C)=O)[C@H]2CN(C)C(=O)CN(C)C)cc1`, the inhibition is 0.935%.

`Cc1ccc(-c2cnc3c(c2)C(=O)N([C@H](C)CO)C[C@H](C)[C@@H](CN(C)C(=O)c2cccc(F)c2)O3)cc1`: the inhibition was 6.03%.

As to `Cc1ccc(S(=O)(=O)Nc2ccc3c(c2)C(=O)N([C@@H](C)CO)C[C@@H](C)[C@H](CN(C)Cc2ccc4c(c2)OCO4)OCCCC[C@@H](C)O3)cc1`, the inhibition was -3.85%.

Consider `C[C@H]1CN([C@@H](C)CO)S(=O)(=O)c2ccc(C#CC3CCCC3)cc2O[C@H]1CN(C)C(=O)Cc1ccncc1`, for which the inhibition is 32.9%.

Turning to `O=C(O)C(=Cc1ccc([N+](=O)[O-])cc1)CCc1ccccc1`, the inhibition is 8.95%.

For `Cc1cccc(N(Cc2ccccc2)C(=O)c2ccccc2F)c1`, the inhibition was 3.65%.

Regarding `C[C@@H]1CN([C@@H](C)CO)C(=O)c2cc(NC(=O)CCN3CCOCC3)ccc2O[C@H]1CN(C)C(=O)NC1CCCCC1`, the inhibition is -13.4%.

For `OC[C@@H]1[C@@H](c2ccc(-c3ccccc3F)cc2)[C@@H]2CN(Cc3cncnc3)CCCCN12`, the inhibition is 4.63%.

Turning to `COc1ccc(-c2ccc(C3[C@@H]4CN(S(=O)(=O)c5cn(C)cn5)C[C@H]3N4)cc2)cc1` (some centres undefined), the inhibition is -15.4%.

As for `O=C(Nc1cccc(F)c1)N[C@@H]1CC[C@@H](CCn2cc(Cc3ccccc3)nn2)O[C@@H]1CO`, the inhibition was 3.01%.

Consider `COc1cccc2sc(N(CCCN(C)C)C(=O)CCS(=O)(=O)c3ccccc3)nc12`, for which the inhibition was 97.8% (active).

Take `COc1ccc(S(=O)(=O)Nc2ccc3c(c2)C(=O)N([C@@H](C)CO)C[C@@H](C)[C@H](CN(C)C(=O)CCC(F)(F)F)OCCCC[C@H](C)O3)cc1`: the inhibition was 6.54%.

Turning to `COc1ccc(NC(=O)N(C)C[C@H]2Oc3ccc(N(C)C)cc3C(=O)N([C@@H](C)CO)C[C@H]2C)cc1`, the inhibition is -20.3%.

For the compound `CCCN1[C@H](C(=O)N2CCOCC2)[C@@H](CO)[C@@H]2Cn3c(ccc(/C=C/c4ccccc4)c3=O)[C@@H]21`, the inhibition was 78.4% (active).

As for `Cc1noc(C)c1S(=O)(=O)Nc1ccc2c(c1)C(=O)N([C@H](C)CO)C[C@@H](C)[C@H](CN(C)C(=O)NC(C)C)OCCCC[C@@H](C)O2`, the inhibition is 16.4%.

With `CCCNC(=O)N1[C@H](CNC(C)=O)[C@@H](c2ccc(C3=CCCC3)cc2)[C@@H]1CO`, the inhibition is -5.47%.

`CCC(=O)Nc1ccc(Nc2nc(Cl)nc(Nc3ccc(NC(=O)CC)cc3)n2)cc1`: the inhibition is 1.45%.

On to `COc1ccc(S(=O)(=O)N2CCCCN3[C@H](C2)[C@H](c2ccc(C#CCC(C)C)cc2)[C@@H]3CO)cc1`, for which the inhibition was 18.7%.

On to `CC(C)c1cc(C(=O)N/N=C/C(Br)=C/c2ccccc2)n[nH]1`, for which the inhibition is 74.5% (active).

Turning to `CN1CCN(C(=O)Cn2c(C(F)(F)F)nc3ccccc32)CC1`, the inhibition is 1.81%.

Regarding `CC1(C)CC(N2CCN(C(c3ccccc3)c3ccccc3)CC2)=CC(=[N+]2CCCCC2)C1`, the inhibition is 94.1% (active).

On to `C[C@H](CO)N1C[C@H](C)[C@@H](CN(C)S(=O)(=O)c2cccc(F)c2)Oc2cc(C#CCN(C)C)ccc2S1(=O)=O`, for which the inhibition is 14.6%.

On to `Cc1sc2ccccc2c1CNC[C@H]1O[C@@H](n2ccc(=O)[nH]c2=O)[C@H](O)[C@@H]1O`, for which the inhibition was 3.61%.

Take `O=C(Nc1ccc(F)cc1)N1CCCCN2[C@H](CO)[C@H](c3ccc(C#Cc4ccccc4)cc3)[C@H]2C1`: the inhibition is 38%.

In the case of `C[C@@H]1CN([C@@H](C)CO)C(=O)c2cc(NC(=O)Nc3ccc(C(F)(F)F)cc3)ccc2O[C@@H](C)CCCCO[C@H]1CN(C)C(=O)c1ccccc1`, the inhibition is 84.4% (active).

Turning to `C[C@@H]1CCCCO[C@H](CN(C)CC2CC2)[C@@H](C)CN([C@H](C)CO)C(=O)c2cc(NC(=O)Nc3ccc(F)cc3)ccc2O1`, the inhibition was 2.41%.

Take `COc1ccccc1C#Cc1ccc2c(c1)O[C@@H](CN(C)Cc1cncnc1)[C@H](C)CN([C@@H](C)CO)S2(=O)=O`: the inhibition was 74.3% (active).

With `C[C@@H]1CCCCO[C@@H](CN(C)Cc2ccc3c(c2)OCO3)[C@@H](C)CN([C@@H](C)CO)C(=O)c2cc(NC(=O)Nc3ccccc3)ccc2O1`, the inhibition is -0.474%.

With `C[C@@H]1CCCCO[C@@H](CN(C)Cc2ccncc2)[C@@H](C)CN([C@@H](C)CO)C(=O)c2cc(NC(=O)Nc3ccc(F)cc3)ccc2O1`, the inhibition was -6.16%.

For `Cc1ccc(C)c(S(=O)(=O)N2CCN(c3ncnc4sccc34)CC2)c1`, the inhibition was 73.6% (active).

Consider `Cc1noc(/C=C/N(C)C)c1S(=O)(=O)N1CCCC(C(=O)NCc2ccco2)C1` (centres undefined), for which the inhibition is 38.6%.

In the case of `CCCNC(=O)C[C@H]1CC[C@H]2[C@H](COc3ccc(NC(=O)CC)cc3C(=O)N2C)O1`, the inhibition was -14.6%.

Consider `Cc1ccc(N)cc1CN1CCN(c2ncc(Cc3ccccc3)cn2)CC1`, for which the inhibition was -0.199%.

Consider `C[C@H](CO)N1C[C@H](C)[C@H](CN(C)C)Oc2c(NS(=O)(=O)c3ccc(Cl)cc3)cccc2C1=O`, for which the inhibition is -6.01%.

On to `CCCCC(O)(CCCC)C(=O)NN(C(=O)CCl)c1ccccc1`, for which the inhibition is -1.33%.

For `CNC(=O)C[C@H]1CC[C@H]2[C@H](COc3ccc(NC(=O)c4cc(C)on4)cc3C(=O)N2C)O1`, the inhibition was 57.2%.

As for `CCc1cccc(NC(=O)O[C@H]2[C@H](OC(=O)Nc3ccccc3-c3ccccc3)[C@H](OC(=O)Nc3ccccc3-c3ccccc3)[C@@H](OC)O[C@@H]2CO)c1`, the inhibition was 43.4%.

As to `CCOC(=O)Nc1ccc2c(c1)N(C(=O)CCCl)c1ccccc1[S@]2=O`, the inhibition was 120% (active).

With `O=C(NCCN1CCOCC1)c1ccc2c(c1)N(Cc1cccc(Cl)c1)C(=O)c1ccccc1S2(=O)=O`, the inhibition is -1.71%.

As for `O=C(C[C@@H]1CC[C@H]2[C@@H](COC[C@@H](O)CN2S(=O)(=O)c2cccc(Cl)c2)O1)N1CCCCC1`, the inhibition was -3.53%.

For the compound `COc1ccc(/C=C2/CCCc3ccccc3C2=O)cc1`, the inhibition is -38.8%.

As for `O=C(CC1CC1)N1CC(=O)N2[C@H](CO)[C@H](c3ccc(C#Cc4ccc(F)cc4)cc3)[C@@H]2C1`, the inhibition is 2.13%.

As for `O=C(C[C@@H]1C[C@@H]2c3cc(NS(=O)(=O)c4ccccc4)ccc3O[C@@H]2[C@@H](CO)O1)NC1CCCCC1`, the inhibition was 15.4%.

Turning to `Cc1ccc(C)c(Cn2nnc3c(=O)[nH]c(C(=O)Nc4ccc(F)cc4)nc32)c1`, the inhibition was -3.4%.

As to `CC(=O)N1[C@@H](CO)[C@@H]2c3ccccc3N(S(=O)(=O)c3ccccc3)C[C@@H]21`, the inhibition is 7.26%.

On to `C[C@H]1CCCCO[C@@H](CN(C)S(=O)(=O)c2cccs2)[C@@H](C)CN([C@@H](C)CO)C(=O)c2cc(NS(=O)(=O)c3ccc(Cl)cc3)ccc2O1`, for which the inhibition was 78.6% (active).

As for `O=C(CN1CCOCC1)NCC[C@@H]1CC[C@@H](NC(=O)Nc2ccccc2)[C@H](CO)O1`, the inhibition is -2.03%.

Consider `COc1cccc(-c2ccc([C@@H]3[C@@H](CO)N(C(=O)c4ccccn4)[C@H]3C#N)cc2)c1`, for which the inhibition was -77.2%.

As to `O=C(C1CCC1)N1C[C@H]2[C@@H](c3ccccc31)[C@@H](CO)N2C(=O)c1ccccc1F`, the inhibition is 5.48%.

Consider `CNC(=O)C1CCN(S(=O)(=O)c2c(C)noc2/C=C/c2cccc(C)c2)CC1`, for which the inhibition is -0.657%.

Consider `COc1cccc(-c2ccc([C@H]3[C@H]4CN(C(=O)NC(C)C)CC(=O)N4[C@H]3CO)cc2)c1`, for which the inhibition was -13.6%.

Regarding `Cc1ccc(S(=O)(=O)Nc2ccc3c(c2)C(=O)N([C@H](C)CO)C[C@@H](C)[C@@H](CN(C)C(=O)CCC(F)(F)F)OCCCC[C@@H](C)O3)cc1`, the inhibition is -2.28%.

For the compound `C[C@@H]1CN([C@H](C)CO)C(=O)CCCn2cc(nn2)CO[C@@H]1CN(C)C(=O)Nc1ccc2c(c1)OCO2`, the inhibition is -4.65%.

In the case of `C[C@H]1CCCCO[C@@H](CN(C)Cc2ccc(C(F)(F)F)cc2)[C@@H](C)CN([C@@H](C)CO)C(=O)c2cc(NC(=O)Nc3ccccc3)ccc2O1`, the inhibition was 67.9% (active).

With `O=C(C[C@H]1C[C@H]2c3cc(NC(=O)CC4CC4)ccc3O[C@H]2[C@H](CO)O1)NCc1ccccn1`, the inhibition is -23.5%.

In the case of `C[C@H]1CCCCO[C@H](CN(C)C(=O)NC2CCCCC2)[C@@H](C)CN([C@@H](C)CO)C(=O)c2cc(NC(=O)Nc3ccc4c(c3)OCO4)ccc2O1`, the inhibition was 66.1% (active).

Regarding `O=C(C[C@@H]1C[C@@H]2c3cc(NC(=O)NC4CCCC4)ccc3O[C@@H]2[C@@H](CO)O1)NCc1ccccc1`, the inhibition is -4.64%.

As for `CN1CCCCC(NC(=O)C(C)(C)C)C1=O` (centres undefined), the inhibition is 8.76%.

With `Cc1noc(C)c1S(=O)(=O)Nc1ccc2c(c1)C(=O)N([C@@H](C)CO)C[C@@H](C)[C@@H](CN(C)Cc1ccccc1)OCCCC[C@H](C)O2`, the inhibition is 27.1%.

Consider `O=C(OCC(=O)N1CCN(C(=O)c2ccco2)CC1)c1cccc(O)c1`, for which the inhibition is -23.5%.

Take `O=C(C[C@@H]1C[C@@H]2c3cc(NS(=O)(=O)c4ccc(F)cc4)ccc3O[C@@H]2[C@H](CO)O1)N1CCCCC1`: the inhibition is 9.01%.

`C[C@H](NC(=O)C[C@@H]1CC[C@@H](NC(=O)Cc2ccccn2)[C@@H](CO)O1)c1ccccc1`: the inhibition was 26%.

(Values after PubChem BioAssay AID652154 (Broad Institute, 2013).)
